Results published in PubChem BioAssay (NCATS).
Inconclusive results are not listed. Calls of active or inactive are those of the source. The call rests on the fitted dose curve; in most records, active means well fitted curve in the direction sought with a large enough effect; inconclusive means small, poorly fitted or top-dose-only effect, or another doubt; inactive means no such curve, though single readings can be large; an effect the other way counts as inactive or inconclusive.

Tests used:
[1] = qHTS for compounds that reverse cellular toxicity of Amyloid beta (A-beta) peptide in yeast: LOPAC Validation Assay (AID 720559); conditions: Potency: rescue of growth toxicity
Procedure, shortened: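 Rescue of A-beta toxicity was scored as yeast growth by 600 nm absorbance after 48 hr at 30 C with compound. Normalization used DMSO (negative) and equimolar ferric chloride plus clioquinol (positive).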

[2] = qHTS for Activators of Parkin Expression: LOPAC Validation Assay (NLuc Reporter) (AID 720572)
Procedure, shortened: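 Cells harboring the Parkin-promoter coincidence reporter were treated for 24 h at seven concentrations. NLuc output was measured sequentially after the FLuc channel and scaled between DMSO and positive control values.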

[3] = qHTS for Activators of Parkin Expression: LOPAC Validation Assay (FLuc Reporter) (AID 720573)
Procedure, shortened: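 FLuc signal from Parkin-promoter coincidence reporter neuronal cells, normalized to DMSO and positive control (100%). Cells (1,500/well) pre-incubated 24 h, then exposed to LOPAC compounds in 7-point dose response for 24 h at 37 C, 5% CO2.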

[4] = target: T1, Hexokinase-4 (Homo sapiens) + Glucokinase regulatory protein (Homo sapiens) (UniProt P35557+Q14397); assay: qHTS assay for inhibitors of recombinant human GCK-GKRP interaction: Diaphorase-coupled assay (AID 743205)
Procedure, shortened: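 A kinetic fluorescence read (Ex 525/Em 590 nm, every minute for 30 minutes) tracked resorufin from a G6PDH-diaphorase coupled GCK reaction. It contained 10 nM GST-GCK, 10 nM FLAG-GKRP, 5 mM glucose, 0.4 mM ATP in Hepes pH 7.6. Normalized to with/without-enzyme DMSO controls.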

[5] = target: T1, Hexokinase-4 (Homo sapiens) + Glucokinase regulatory protein (Homo sapiens); assay: qHTS assay for inhibitors of recombinant human GCK-GKRP interaction: ADP-Glo assay (AID 743206)
Procedure, shortened: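 Pin-transferred compounds meet a 15 nM GST-GCK/15 nM FLAG-GKRP/2 uM S6P mix (dispense concentrations). ATP is then added to 0.4 mM final with 5 mM glucose, and the reaction runs 60 min at room temperature. ADP is quantified luminescently.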

[6] = target: T1, Hexokinase-4 (Homo sapiens) + Glucokinase regulatory protein (Homo sapiens); assay: qHTS assay for inhibitors of recombinant human GCK-GKRP interaction: HTRF assay (AID 743207)
Procedure, shortened: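 After 60 min equilibration at room temperature with anti-FLAG XL665 and anti-GST antibodies, FRET ratio (665/615 nm, excitation 320 nm) was read. Proteins: GST-GCK and FLAG-GKRP, each 5 nM, plus 2 uM S6P, pH 7.1 buffer; GCK-free wells define minimum signal.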

[7] = target: Arylsulfatase A (Homo sapiens) (UniProt P15289); assay: qHTS screen for enhancers of Arylsulfatase A (ASA1): LOPAC Validation Assay (AID 720538)
Procedure, shortened: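 Enhancer assay in patient-derived MLD fibroblasts carrying ASA-I179S: 48 h compound exposure at 37 C, then 14 h room-temperature pNCS turnover (0.5 mM final) in lysis buffer. Read by fluorescence at 525/598 nm after NaOH stop.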

Measured: Potency

Sequence of Arylsulfatase A (Homo sapiens) (P15289 whole entry, looked up): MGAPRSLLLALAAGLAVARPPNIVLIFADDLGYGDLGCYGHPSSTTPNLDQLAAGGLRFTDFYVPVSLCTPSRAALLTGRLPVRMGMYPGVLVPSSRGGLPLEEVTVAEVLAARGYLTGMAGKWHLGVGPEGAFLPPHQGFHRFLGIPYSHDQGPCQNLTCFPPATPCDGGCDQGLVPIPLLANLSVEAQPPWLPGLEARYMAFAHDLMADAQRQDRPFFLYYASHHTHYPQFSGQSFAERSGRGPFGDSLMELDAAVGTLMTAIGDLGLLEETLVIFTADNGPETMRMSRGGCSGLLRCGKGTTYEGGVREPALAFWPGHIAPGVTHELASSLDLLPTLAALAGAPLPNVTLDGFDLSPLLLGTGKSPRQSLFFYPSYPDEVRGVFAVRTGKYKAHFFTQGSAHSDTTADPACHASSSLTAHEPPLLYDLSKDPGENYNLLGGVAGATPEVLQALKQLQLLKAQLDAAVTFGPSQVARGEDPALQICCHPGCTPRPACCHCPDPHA
T1 sequence (P35557 whole entry, looked up): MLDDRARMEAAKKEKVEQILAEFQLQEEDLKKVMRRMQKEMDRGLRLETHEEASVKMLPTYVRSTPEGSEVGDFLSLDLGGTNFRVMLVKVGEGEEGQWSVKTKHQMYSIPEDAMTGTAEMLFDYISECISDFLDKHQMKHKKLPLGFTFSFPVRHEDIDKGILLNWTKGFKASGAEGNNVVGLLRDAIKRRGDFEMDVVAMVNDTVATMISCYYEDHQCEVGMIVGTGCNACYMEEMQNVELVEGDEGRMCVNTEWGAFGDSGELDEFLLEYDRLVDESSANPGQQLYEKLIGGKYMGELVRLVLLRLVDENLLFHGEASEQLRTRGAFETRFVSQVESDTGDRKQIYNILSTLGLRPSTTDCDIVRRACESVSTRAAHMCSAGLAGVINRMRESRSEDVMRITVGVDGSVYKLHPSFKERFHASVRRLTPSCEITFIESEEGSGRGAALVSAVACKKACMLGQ
T1 sequence (Q14397 whole entry, looked up): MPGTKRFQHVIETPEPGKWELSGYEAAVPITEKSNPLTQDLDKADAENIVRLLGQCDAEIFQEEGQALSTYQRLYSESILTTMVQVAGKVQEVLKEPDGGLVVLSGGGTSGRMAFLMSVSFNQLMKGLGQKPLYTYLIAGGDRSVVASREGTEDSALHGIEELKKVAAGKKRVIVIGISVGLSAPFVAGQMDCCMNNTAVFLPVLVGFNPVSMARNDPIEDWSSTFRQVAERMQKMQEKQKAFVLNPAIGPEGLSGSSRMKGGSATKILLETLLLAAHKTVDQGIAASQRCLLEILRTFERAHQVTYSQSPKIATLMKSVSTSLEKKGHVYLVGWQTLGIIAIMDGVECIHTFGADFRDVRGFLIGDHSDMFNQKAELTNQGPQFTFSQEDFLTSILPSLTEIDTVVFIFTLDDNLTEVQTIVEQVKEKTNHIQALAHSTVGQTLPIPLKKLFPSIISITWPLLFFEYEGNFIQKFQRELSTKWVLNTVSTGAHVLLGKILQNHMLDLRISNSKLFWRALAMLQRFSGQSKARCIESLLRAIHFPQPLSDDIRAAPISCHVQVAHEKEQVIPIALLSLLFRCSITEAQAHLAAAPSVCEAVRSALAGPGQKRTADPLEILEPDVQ

CC1OC1P(=O)(O)O (stereo not given)
inactive: [1] | [2] | [3] | [4] | [5] | [6]

COc1ccc(NC(=O)/C=C/c2ccc(Cl)cc2)cc1
inactive: [7] | [2] | [4] | [5] | [6]

COc1cc2c(CCNC(C)=O)c[nH]c2cc1Cl
inactive: [7] | [2] | [3] | [4] | [6]

Clc1ccc(N2CCN(Cc3cc4ccccn4n3)CC2)cc1
inactive: [7] | [2] | [3] | [5] | [6]

CN(C)CCCO[C@@H]1[C@H]2OC(C)(C)O[C@H]2O[C@@H]1[C@H](O)CO
inactive: [1] | [2] | [3] | [4] | [5] | [6]

O=[N+]([O-])c1ccc(CSc2ncnc3c2ncn3[C@@H]2O[C@H](CO)[C@@H](O)[C@H]2O)cc1
inactive: [1] | [2] | [3] | [4] | [5] | [6]

OC[C@H]1O[C@@H](n2cnc3c(Nc4ccccc4)ncnc32)[C@H](O)[C@@H]1O
inactive: [7] | [1] | [2] | [5] | [6]

CC12C(=O)OC(=O)C1(C)C1CCC2O1 (stereo not given)
inactive: [7] | [2] | [3] | [4] | [6]

CC(C)(C)c1ccc(S(=O)(=O)/C=C/C#N)cc1
inactive: [7] | [2] | [4] | [5] | [6]

O=C1O/C(=C/Br)CCC1c1cccc2ccccc12 (stereo not given)
inactive: [7] | [2] | [3] | [4] | [6]

CN1[C@@H](CC(=O)c2ccccc2)CCC[C@H]1C[C@H](O)c1ccccc1
inactive: [1] | [2] | [3] | [4] | [5] | [6]

Nc1nc(Nc2ccccc2)nc2c1ncn2[C@@H]1O[C@H](CO)[C@@H](O)[C@H]1O
inactive: [7] | [1] | [2] | [5] | [6]

NCCCCCCCCCCN
inactive: [1] | [2] | [3] | [5] | [6]

O=C(/C=C/c1ccc(O)cc1)c1ccc(O)cc1O
inactive: [1] | [2] | [3] | [4] | [5] | [6]

CC(=O)N[C@H](C(=O)O)C(C)(C)SN=O
inactive: [1] | [2] | [3] | [4] | [5] | [6]

N#C/C(=C\c1ccc(O)c(O)c1)C(=O)NCc1ccccc1
inactive: [1] | [2] | [3] | [4] | [6]

CNC(=O)[C@H]1O[C@@H](n2cnc3c(NCc4cccc(I)c4)ncnc32)[C@H](O)[C@@H]1O
inactive: [1] | [2] | [3] | [4] | [6]

CNc1ncnc2c1ncn2[C@@H]1O[C@H](CO)[C@@H](O)[C@H]1O
inactive: [1] | [2] | [3] | [4] | [6]

NCC1OC(O[C@H]2[C@H](O)[C@@H](OC3C(O)C(N)CC(N)C3OC3OC(CO)C(O)C(O)C3N)O[C@@H]2CO)C(N)C(O)C1O (stereo not given in full)
inactive: [1] | [2] | [3] | [4] | [5] | [6]

NC(=S)c1ccc[n+]([C@@H]2O[C@@H](COP(=O)([O-])OP(=O)(O)OC[C@H]3O[C@@H](n4cnc5c(N)ncnc54)[C@H](OP(=O)(O)O)[C@@H]3O)C(O)C2O)c1 (stereo not given in full)
inactive: [1] | [2] | [3] | [5] | [6]

CCOC(=O)N1CCN(/[N+]([O-])=N/Oc2ccc([N+](=O)[O-])cc2[N+](=O)[O-])CC1
inactive: [1] | [2] | [3] | [6]

C[N+]1(C)CCC(OC(=O)C(c2ccccc2)c2ccccc2)CC1
inactive: [1] | [2] | [3] | [4] | [5] | [6]

CC(N)C(=O)OC(C)(C)Cc1ccc(Cl)cc1 (stereo not given)
inactive: [1] | [2] | [3] | [4] | [5] | [6]

C[N+](C)(C)CC(=O)[O-]
inactive: [1] | [2] | [3] | [4] | [5] | [6]

N#C/C(=C\c1ccc(O)c(O)c1)C(=O)c1ccc(O)c(O)c1
inactive: [1] | [2] | [3] | [4] | [5] | [6]
